In PubChem BioAssay AID1159580 (chemical genetic matrix, 2015):
Among all 5,500 compounds or so, about 2,000 (36%) were called active. About 18% were inconclusive and are not listed. No stated cut-off is given here; in the data, active means normalized growth mostly below about 0.91 (no sharp cut-off); inconclusive means no clear call, values can overlap the other calls; inactive means mostly above about 0.92. The list shows a part of the results.

Test: chemical genetic growth profiling, strain panel (AID 1159580);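 further: tested at 20 µM; growth read once vehicle control cultures reached saturation at 30 °C; 1 = growth at the plate median or of vehicle wells; lower values mean less growth of the strain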
Settings: growth OD

Measured: normalized growth

N#CC(c1ccccc1)N1CCCCC1 (stereo not drawn)
inactive: S. cerevisiae deletion strains, locus YAL013W, strain DEP1, hits give low values 1.04 | S. cerevisiae deletion strains, locus YBR229C, strain ROT2, hits give low values 0.995 | S. cerevisiae deletion strains, locus YDL101C, strain DUN1, hits give low values 1 | S. cerevisiae deletion strains, locus YDL134C, strain PPH21, hits give low values 0.99 | S. cerevisiae deletion strains, locus YDR150W, strain NUM1, hits give low values 0.964 | S. cerevisiae deletion strains, locus YEL061C, strain CIN8, hits give low values 1.02 | S. cerevisiae deletion strains, locus YGR078C, strain PAC10, hits give low values 1 | S. cerevisiae deletion strains, locus YHR030C, strain SLT2, hits give low values 1.04 | S. cerevisiae deletion strains, locus YHR087W, strain rtc3, hits give low values 0.995 | S. cerevisiae deletion strains, locus YJR043C, strain POL32, hits give low values 0.994 | S. cerevisiae deletion strains, locus YJR075W, strain HOC1, hits give low values 0.984 | S. cerevisiae deletion strains, locus YKL190W, strain CNB1, hits give low values 0.99 | S. cerevisiae deletion strains, locus YLR039C, strain RIC1, hits give low values 0.969 | S. cerevisiae deletion strains, locus YLR058C, strain SHM2 (second series), hits give low values 0.987 | S. cerevisiae deletion strains, locus YLR085C, strain ARP6, hits give low values 1.02 | S. cerevisiae deletion strains, locus YLR262C, strain YPT6, hits give low values 1.02 | S. cerevisiae deletion strains, locus YML094W, strain GIM5, hits give low values 1.02 | S. cerevisiae deletion strains, locus YMR219W, strain ESC1, hits give low values 1.01 | S. cerevisiae deletion strains, locus YMR263W, strain SAP30, hits give low values 1.01 | S. cerevisiae deletion strains, locus YMR307W, strain GAS1, hits give low values 0.928 | S. cerevisiae deletion strains, locus YNL153C, strain GIM3, hits give low values 1 | S. cerevisiae deletion strains, locus YNL298W, strain CLA4 (second series), hits give low values 0.985 | S. cerevisiae deletion strains, locus YNL322C, strain KRE1, hits give low values 1.01 | S. cerevisiae deletion strains, locus YNR030W, strain Alg12, hits give low values 1 | S. cerevisiae deletion strains, locus YPL055C, strain LGE1, hits give low values 1.03 | S. cerevisiae deletion strains, locus YPL241C, strain CIN2, hits give low values 0.975 | S. cerevisiae deletion strains, locus YPR135W, strain CTF4, hits give low values 1.19 | S. cerevisiae strains, strain wild type, hits give low values 0.985
